Laboratory results reported in the supplement of paper PMC6555819.

The sequences below were run on VDR:RXRa (NR concentration 270 nM, RXRa partner concentration 90 nM) (assay: PBM binding z-score (relative to random genomic background probes); higher = stronger binding; sequences stand for … in GC…GCGATTGACAGCGTAGAATGAAGG).
Protocol: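 Protein-binding microarray (Agilent 4x180K custom design, double-stranded 60-nt probes: 5' GC cap, 34-nt variable region, 24-nt constant primer region; full probe sequence given). Purified or IVT nuclear receptor:RXRα heterodimers (3:1 NR:RXRα, mostly 270:90 nM) or homodimers were incubated for 1 h in PBS with 2% milk and no ligand, then detected with Alexa488 antibodies. Fluorescence from o1-orientation probes (~5 replicates averaged) was converted to z-scores against 500 random hg19 background probes. Variable regions are seed direct-repeat (DR0–DR5) sites, all their single-nucleotide variants and half-site ablations.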

Row | Sequence | PBM binding z-score
1 | GCAGACAGGTGAAACGCAGGAAACTCAGGGTGGC | -0.533
2 | AGAACGAGCGCAATGAGTTGATAGCACGGGTGGC | -0.0491
3 | TAGCCTAGGTAATTCAGGGGCCAGTATAGAAAGC | -0.417
4 | ACTTACGGGTCAACGAGGTTATAGTACGCGTATA | 7.78
5 | ATCGAAAGGTCGACGAGGTGAGTATTCACCGTTT | 5.38
6 | TAGCCTAGGTCAGAGCGGGCCAGTATACGCTATA | 0.36
7 | TCTATTAGTTGGTTAGGGCAACCGAAACAGCGGA | 0.428
8 | CCTGCTAGGTCATGGTCAGCTATTCTACAGTATG | 1.52
9 | AGAACGAGGGCGATGAGTTGATAGCACGGGTGGC | 3.12
10 | ATCGAAAGGTCGAAGGCGAGTATACCCACCCGAA | 2.22
11 | CCTTACGGGTCACTGACAGGTTATAGGATTTGGA | 3.77
12 | TATACAGGGTCAAAGGCCCGAGTACGAATGTCGA | 4.53
13 | CCTAGCAGGCCAGGGTCACTCACGCATTTCGCTT | 2.3
14 | CCAACTAGGTCACAGAGGTCAAAGTCCGTGCGTA | 7.88
15 | CTCGAAAGGTCGGTTAAGGTGAGTATACGGATAA | 2.03
16 | TGTCAAAGTTCAAAGATAACGTAAGTATCCACAC | 4.23
17 | AATACAGGGTCATGGTAGGCCAGAGTACGCACAG | 4.95
18 | GCGACTGGGGTAAAGCAGGTTACCATAAGGTTGG | 1.15
19 | CCTACTGGGCCAAAGGTCACTGATTCCAATGCTC | 4.55
20 | ATCTTTAGGTAAAGTTCAGTGAAAGATCGATAGA | 1.7

Row | Sequence | PBM binding z-score
21 | CCGTACGGGTCACTGACAGGTTATAGCATTTGGA | 3.72
22 | CGTCCAAGGTCCGAGAGGTCAGTGAATGCCGAGT | 3.27
23 | ACAGGCAGGTGATGAAGGTAACTCAGGCTATCAT | -0.0607
24 | AGAACGAGGGCACGCTGAGTTGAGAGCAGAGTAG | 1.59
25 | ATCTGTAGGTTACATCCGGGTCATTCAGGCTATG | 4.16
26 | CCTAGCAGGCCAATCTGGGTGACTCAAGGCTTGA | -0.769
27 | TCGAGTAGGTTACCAATGGGGGATTCAGCTTTCT | 0.83
28 | TCTATAAGTTGAAGGGCAACCGACGAGTCCGTTT | 1.07
29 | GCGACTGGGGCAAAGCTGGTTACCATAAGGTTGG | -0.475
30 | CCCACTGGGCCAAAAAGGTCATTGATGCCGATAA | 4.94
31 | GCTTGTAGATCAAGGTTAAGAGAGACTAAGCTAA | -0.00778
32 | GCAGACAGGTGAAACGCAGGTAACTCATGGTGGC | -0.567
33 | ATACGAAGGTGATCGTGAGGTCGTTGATACTAAC | 3.09
34 | CGAACTAGGTCATGGACAGTGAATCTCCGCACGC | 1.64
35 | ATATGTAGATTAAGGGTCATTCAGGTTGGTTCGC | 5.22
36 | ACAGACAGGTGAGTGAAGGTAACTCCGCTGGACG | -0.433
37 | TCGAGCAGGCCAGAGGGTCACTCAAGAGGTACGG | 1.48
38 | ACATGTAGGTTAGCTGGGGTCATTCAGACTAGGC | 6.43
39 | CGTCCAAGGTCAGAGGGGTCAGTGAATGCCGAGT | 7.48
40 | CGAACTAGGTCAGGGACAGTGAATCTCCGCACGC | 0.457
